# Compounds with a hit are over-represented: about 2.2% of the library has one in this group of screens.
# CHRM1 PAM – human CHRM1 positive allosteric modulation; actives 0.088% (n = 360,000); P11229; CHO-K1 hM1, Fluo-8 calcium fluorescence, ACh EC20; 0% = ACh EC20, 100% = maximal ACh; activation, % at 3 µM; AID 588819; in the data active = activation above about 19%, passing the limit was not always enough
# Target sequence (P11229 whole entry, looked up): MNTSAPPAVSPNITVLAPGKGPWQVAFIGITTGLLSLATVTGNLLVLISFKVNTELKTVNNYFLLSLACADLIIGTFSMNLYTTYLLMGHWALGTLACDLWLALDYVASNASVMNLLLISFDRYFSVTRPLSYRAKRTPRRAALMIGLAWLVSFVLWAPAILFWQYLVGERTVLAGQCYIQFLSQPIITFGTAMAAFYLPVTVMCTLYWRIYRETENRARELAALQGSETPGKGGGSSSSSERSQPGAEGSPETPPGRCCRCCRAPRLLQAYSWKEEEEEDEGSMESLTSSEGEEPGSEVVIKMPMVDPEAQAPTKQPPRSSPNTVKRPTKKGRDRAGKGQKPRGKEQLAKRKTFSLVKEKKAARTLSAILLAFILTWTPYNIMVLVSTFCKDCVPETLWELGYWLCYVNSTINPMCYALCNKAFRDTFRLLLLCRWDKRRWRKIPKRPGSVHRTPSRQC
# M4 antag – antagonists of human muscarinic M4 receptor (CHRM4); actives 0.73% (n = 360,000); AID 624125; P08173; CHO-hM4 cells, ACh EC80, Fluo-8 calcium fluorescence; inhibition, % at 3 µM;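 active = inhibition above its plate's cutoff, the mean inhibition of sample wells plus 3 SD, cut at about 27% in these data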;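 also: 0% = acetylcholine EC80 with DMSO and 100% = DMSO without agonist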
# M1 antag – antagonists of human M1 muscarinic receptor; CHO-K1 hM1, Fluo-8 calcium fluorescence, ACh EC80 antagonist; actives 1.3% (n = 360,000); inhibition, % at 3 µM;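 active = percent inhibition above its own plate's cutoff, namely the mean of that plate's compound wells plus 3 SD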;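 also: peak over basal fluorescence ratio during 140 s after agonist addition; 0% = ACh EC80 plus DMSO and 100% = DMSO alone without agonist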
# CHRM4 agonist – agonists of human muscarinic M4 receptor (CHRM4) | P08173 | CHO-K1 hM4/Gqi5, Fluo-8 calcium fluorescence; vehicle 0%, full acetylcholine response 100% | activation, % at 3 µM | actives 0.14% (n = 360,000) | AID 624127;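 active = activation above the run mean over all test wells plus 3 SD, cut at about 32% in these data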;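 also: peak over basal fluorescence ratio per well then scaled between controls; 0% = DMSO wells and 100% = acetylcholine at EC100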
# M1 ag – agonists of human M1 muscarinic receptor. P11229. CHO-K1 hM1, Fluo-8 calcium fluorescence, agonist mode; 0% DMSO, 100% acetylcholine EC100. activation, % at 3 µM. actives 0.33% (n = 360,000);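 active = activation above the run's mean compound activation plus 3 SD, cut at about 16% in these data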;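 also: peak over basal fluorescence ratio within a 140 s kinetic read after compound addition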
# M4 PAM – potentiates acetylcholine response at human M4 receptor | P08173 | CHO-K1 hM4/Gqi5, Fluo-8 calcium fluorescence, ACh EC20; 0% = ACh EC20, 100% = maximal ACh | activation, % at 3 µM | actives 0.4% (n = 360,000) | AID 624126;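 active = activation above its plate's cutoff, the mean activation of sample wells plus 3 SD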
# * marks the source's active call; other numbers are inactive results; x = no result shown.
SMILES,CHRM1 PAM,M4 antag,M1 antag,CHRM4 agonist,M1 ag,M4 PAM
O=[N+]([O-])c1ccc(N2CCCCCC2)c2ncccc12,-8.8,0.8,11.7,-1.8,-11.0,-3.6
O=C1NC(=O)C(C2CCCCCC2)C(=O)N1,26.1*,-18.4,-30.3,1.3,3.2,12.1
COc1cccc(C(c2nnnn2-c2ccc3c(c2)OCCO3)N2CCC(n3c(=O)[nH]c4ccccc43)CC2)c1OC (stereo not drawn),1.6,13.2,16.0,23.2,20.4*,-9.9
CCCCCCn1c(O)c(C=NC2CCN(Cc3ccccc3)CC2)c(=O)[nH]c1=O,-2.0,3.4,5.3,0.4,-4.7,-7.0
CC(Cc1ccccc1Sc1ccccc1O)N(C)C (stereo not drawn),-23.1,81.7*,97.8*,8.9,-3.9,-25.3
Cc1ccc(C(=O)N2CC2C)cc1 (stereo not drawn),12.3,-1.1,-18.2,-0.2,0.8,3.9
Fc1ccc(C(OCCN2CCCC2)c2ccc(Br)cc2)cc1 (stereo not drawn),-23.0,16.3,81.0*,8.8,-7.6,-34.1
O=C(CCC(=O)N1C[C@H]2C[C@@H](C1)c1cccc(=O)n1C2)NCc1ccccc1,-0.2,4.6,-2.6,0.8,-3.5,3.1
C=CCC1(CC)C(=O)NC(=S)NC1=O,0.7,-9.6,-4.5,0.7,-3.8,3.0
O=C(Nc1cccc(Cl)c1)OCC#CCN1CCCC1,-23.1,4.8,62.2*,9.2,44.9*,-9.0
Cc1ccc(C(=O)N/C(=C\Cl)P(=O)(c2ccccc2)c2ccccc2)cc1,11.3,-4.9,-6.6,0.7,-7.5,1.0
C=CCn1c(O)c(C=NC2CCN(Cc3ccccc3)CC2)c(=O)[nH]c1=O,2.2,-6.7,0.6,1.4,-7.7,12.3*
CC(C)N1CC=C(c2c[nH]c3ccccc23)CC1,4.2,-9.9,-9.6,0.6,-6.0,2.4
CC1(C)CSC(Nc2ccc(F)c(Cl)c2)=N1,-5.9,-4.9,1.5,3.9,-4.5,1.4
O=C1NCN(c2ccccc2)C12CCN(C(c1ccccc1)c1nnnn1-c1ccc3c(c1)OCCO3)CC2 (stereo not drawn),20.2,-14.6,5.5,7.1,16.7*,2.7
Cc1ccc(C(O)(c2ccc(C)c(C)c2)C2CN3CCC2CC3)cc1C (stereo not drawn),-5.8,-0.4,12.4,4.5,-8.9,-1.7
O=c1[nH]c(O)c(C=Nc2ccc(Cl)c(C(F)(F)F)c2)c(=O)[nH]1,-25.7,34.1*,40.8*,0.2,-10.9,-15.7
Cc1nc2ccccc2c(=O)n1-c1cc([N+](=O)[O-])cc([N+](=O)[O-])c1,3.0,-10.2,-10.7,3.9,-0.2,-0.2
O=c1[nH]c(=S)n(C2CC2)c(O)c1C=NCCN1CCOCC1,3.0,-7.5,3.9,0.5,-2.5,6.3
CN1C2CCC1CC(OC(=O)c1ccc(Cl)cc1)C2 (stereo not drawn),-22.1,21.3,76.8*,2.1,-4.8,-11.3
CN1C(=O)C(O)N=C(c2ccccc2)c2ccccc21 (stereo not drawn),-25.2,20.5,37.5*,1.1,-11.3,-13.2
C[C@]12CCC3C(CC[C@H]4C[C@H](O)CC[C@]34C)C1CC(=O)[C@@H]2O (stereo partly drawn),-7.4,-3.1,-5.2,15.6,1.7,-4.6
C#CCN1CCN(c2ccc(F)cc2)CC1,10.6,-4.2,-8.5,0.0,-1.4,2.6
O=C1Nc2ccccc2C(c2ccccc2)=NC1O (stereo not drawn),17.8,1.9,-14.5,1.9,-2.2,-3.4
CN1CCN(CCC(C#N)(c2ccccc2)c2ccccc2)CC1,-22.1,39.8*,98.7*,0.8,-6.1,-16.1
SMILES,CHRM1 PAM,M4 antag,M1 antag,CHRM4 agonist,M1 ag,M4 PAM
CC(=O)N1CCN(CCN=Cc2c(O)n(-c3ccc(C)cc3)c(=S)[nH]c2=O)CC1,24.1,6.3,-16.0,0.1,0.1,-2.5
O=C(Nc1ccccc1F)OC1CN2CCC1CC2 (stereo not drawn),-16.3,13.6,23.8,0.2,-7.3,-11.8
CCOC(=O)CNC(=O)CSP(=S)(OCC)OCC,9.9,-0.6,-4.9,1.2,-2.7,32.8*
O=c1[nH]c(=S)n(-c2ccccc2Cl)c(O)c1C=NCCN1CCNCC1,-13.2,-7.0,26.4,1.9,38.6*,-4.7
O=C(Nc1ccccc1Cl)OC1CN2CCC1CC2 (stereo not drawn),-22.4,13.6,54.5*,13.8,-4.0,-39.9
c1ccc(Nc2ccc3ccccc3c2)cc1,-10.4,0.1,11.7,0.7,-5.3,-6.0
C[N+](C)(C)Cc1ccccc1,-29.3,-10.6,55.6,6.7,75.6*,-6.0
CN(C)P(=NC(=S)c1cccn1C)(N(C)C)N(C)C,-23.9,20.0,32.9*,1.5,-11.5,-15.2
O=c1[nH]c2ccccc2n1C1CCN(C(c2ccccc2)c2nnnn2-c2ccc3c(c2)OCCO3)CC1 (stereo not drawn),-12.7,34.0*,5.4,21.1,-0.2,-5.9
O=c1[nH]c(=O)n(Cc2ccccc2)c(O)c1C=NCCN1CCNCC1,-28.2,-1.8,32.9*,1.0,-11.9,-7.5
O=[N+]([O-])c1cccnc1N1CCCNCC1,-28.4,19.2,47.6*,1.1,-0.5,-19.0
COc1ccc(-n2nnnc2C(c2cccs2)N2CCC(n3c(=O)[nH]c4ccccc43)CC2)cc1 (stereo not drawn),1.8,36.4*,-11.0,17.5,3.7,-9.1
COc1ccc(CN2CCCC(C(=O)c3ccc(Cl)cc3)C2)c(OC)c1 (stereo not drawn),-23.5,14.5,38.6*,7.3,-5.5,-16.1
CN(C)C1C(=O)C(C(N)=O)=C(O)C2(O)C(=O)C3=C(O)c4c(O)cccc4C(C)(O)C3CC12 (stereo not drawn),-4.9,-10.3,-9.3,0.3,5.7,5.2
OC1(c2ccccc2)CCNC2CCCCC21 (stereo not drawn),12.5,5.7,3.2,0.7,2.4,0.3
O=C(C[N+]12CCC(CC1)C(OC(=O)c1ccccc1)C2)c1ccc([N+](=O)[O-])cc1 (stereo not drawn),-5.8,13.5,11.6,-0.2,4.5,-21.4
Fc1ccc(C(OCCN2CCN(CCCc3ccccc3)CC2)c2ccc(F)cc2)cc1,-19.6,19.6,26.4,4.8,-7.0,-15.1
Cc1nc2ccc(Br)cc2c(=O)n1-c1ccc([N+](=O)[O-])c(C(F)(F)F)c1,-12.7,20.2,35.7*,12.3,5.1,-11.9
O=[N+]([O-])c1ccc(N2CCCNCC2)c2ncccc12,-24.0,26.5*,82.0*,1.4,-7.5,-48.4
O=C1CN=C(c2cc([N+](=O)[O-])ccc2Cl)c2cc([N+](=O)[O-])ccc2N1,8.6,-2.8,4.7,0.8,-1.9,13.7*
CCOc1c(P(=S)(N(C)C)N(C)C)c(C)nn1-c1ccccc1,0.2,-7.8,-2.4,-0.4,-4.2,0.7
CC1CC2(C)C(CCC3C2CCC2(C)C(OP(=O)(N4CC4)N4CC4)CCC32)CC1=O (stereo not drawn),4.0,-10.6,102.1*,0.7,-7.1,-1.7

# Screening results: PubChem BioAssay, The Scripps Research Institute Molecular Screening Center
